Measured values from PubChem BioAssay (NCATS).
Active and inactive are the calls of the source. Calls come from the whole dose curve; as a rule, active = well fitted activation curve with a large enough effect; inconclusive = small, poorly fitted or top-dose-only effect; inactive = flat fitted curve, though single readings scatter.

test: Confirmation and Secondary Assay for Modulators of Hemoglobin Beta Chain Splicing at IVS2 654 locus (AID 910); details: HeLa EGFP-654 splicing reporter, GFP fluorescence, 48 h; series mostly up to 46.1 µM;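 note: HeLa cells stably carrying EGFP split by mutant beta-globin IVS2-654 intron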
From the text: NIH Chemical Genomics Center [NCGC] NIH Molecular Libraries Screening Centers Network [MLSCN] MLSCN Grant: 1 X01 MH080684-01 PI Name: Dr. Ryszard Kole NCGC Assay Overview: Modulation of Alternative Splicing as Therapy Abnormal splicing is associated with a number of diseases, including cancer and genetic diseases such as cystic fibrosis, muscular dystrophy and beta-thalassemia. Alteration of disease associated splicing patterns provides a promising target for treatment. […] Mutations in the second intron of the b-globin gene at positions 654 or 705 are clinically relevant and cause mis-splicing which results in an out of frame gene product. […] EGFP-654 HeLa Cells as screen system. HeLa cell lines were stably transfected with a construct in which the EGFP (enhanced green fluorescent protein) cDNA was interrupted by the second intron of the beta-globin gene (IVS2-654). The ISV2 intron contains mutations which cause mis-splicing of EGFP and premature termination of EGFP which results in a nonfluorescent protein product. […] Expression of the transgene was driven by the CMV promoter. We concluded that a low molecular weight compound, which restored correct splicing of intron 2 would also generate functional EGFP protein, resulting in a fluorescent signal. Thus, the HeLa cells that express the EGFP-654 construct can be used for high throughput screening of a chemical library.
NCGC Assay Protocol Summary: Confirmatory Screening. Freshly thawed HeLa EGFP-654 cells were seeded in 5 ul of optimem media (Invitrogen) containing 2 % fetal calf serum (Hyclone) and 1x penicillin/streptomycin (Invitrogen) at a concentration of 500 cells per well in 1536-well plates. Cells were incubated overnight at 37C in 5% CO2. The next day, cells were treated with DMSO, 500 nM antisense ISV2 654 PNA control oligo, or library compound and allowed to grow at 37C in 5% CO2 for 2 days. The PNA oligo blocked the mutation site in the intron and allowed proper (wild type) splicing to occur, resulting in full length EGFP expression and also allowed for optimization of the assay parameters. Plates were read in the Acumen Explorer (TTP Labtech) using 488 nm laser excitation and 500-520 nm emission PMT filter in a 1 x 8 uM capture mode. Fluorescnet objects ranging in size from 5 to 250 uM were measured and the total peak GFP intensity for each well was used for data analysis. Keywords: Thalassemia, beta-thalassemia, beta-globin, EGFP, ISV2 654, ISV2 705, SSO, PNA, antisense, splicing, MLSMR, MLSCN, NIH Roadmap, qHTS, NCGC

SMILES	outcome
CCOC(=O)NNc1nncc2ccccc12	inactive
Cc1ccc(O)cc1	inactive
Nc1ncnc2nc[nH]c12	inactive
NC(N)=NCCCCN=C(N)N	inactive
CC(NCCC(c1ccccc1)c1ccccc1)c1ccccc1 (stereo unspecified)	inactive
Cc1cc(C(C)(C)C)c(O)c(C(C)(C)C)c1	inactive
OCc1c[nH]c2ccccc12	inactive
C[N+](C)(C)CCO	inactive
C1N2CN3CN1CN(C2)C3	inactive
Cc1ccc2c(Cl)cc(Cl)c(O)c2n1	inactive
Nc1c2ccccc2nc2ccccc12	inactive
CC(=O)OC/C=C(C)/C=C/C=C(C)/C=C/C1=C(C)CCCC1(C)C	inactive
O=C(O)/C=C(\CC(=O)O)C(=O)O	inactive
CC(=O)OCC[N+](C)(C)C	inactive
COC(=O)c1c(Cl)c(Cl)c(C(=O)OC)c(Cl)c1Cl	inactive
CCN(CC)CCOc1ccc(/C(=C(\Cl)c2ccccc2)c2ccccc2)cc1	inactive
